Assay outcomes: PubChem BioAssay, National Center for Advancing Translational Sciences (NCATS)
Pol beta inh: blocks human DNA polymerase beta activity. Potency, µM (doses to about 114 µM), most hits filed as inhibitors. 1.3% of 340,000 active. P06746. AID 485314. Pol beta primer extension/strand displacement, fluorescence kinetic
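Pol beta (10 nM) was preincubated with compound for 15 min at room temperature. The reaction was then started with 50 nM substrate and read immediately and after a further 10 min at room temperature.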
Pol kappa inh: blocks human DNA polymerase kappa activity; Q9UBT6; Potency, µM (doses to about 107 µM), usual class: inhibitors; 0.53% of 400,000 active; AID 588579; purified Pol kappa, fluorescent DNA synthesis assay, 10 min
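Inhibition of 10 nM Pol kappa is measured by a fluorescent read-out at 0 and 10 min following addition of 50 nM substrate (final), with a 15-min room-temperature compound preincubation.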
GLS inh: glutaminase GLS (human) inhibition; AID 624170; Potency, µM (series often up to 45.5 µM), usual class: inhibitors; GLS enzymatic activity, qHTS titration; 0.21% of 410,000 active
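Glutamate formation by hKGA was monitored fluorometrically using coupled glutamate oxidase, HRP and Amplex Red. Substrate was added as 1 mM L-glutamine solution; incubation was 30 min at RT after an initial read.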
POLI inh: DNA polymerase iota (human) inhibition | Pol iota fluorescent replication assay, 10 min | Q9UNA4 | 1% of 390,000 active | AID 588590 | Potency, µM (top dose mostly 115 µM), usual class: inhibitors
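Pol iota at 10 nM preincubated 15 min with compounds at room temperature; reaction started with fluorescent substrate, 50 nM final. Fluorescence read kinetically at 0 and 10 min; buffer-only wells as negative control.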
Pol eta inh: DNA polymerase eta (human) inhibition. Q9Y253. Potency, µM (series often up to 114 µM), hits mostly inhibitors. 1.2% of 390,000 active. recombinant Pol eta, fluorescent DNA replication assay. AID 588591
Target sequence (Q9Y253 whole entry, looked up): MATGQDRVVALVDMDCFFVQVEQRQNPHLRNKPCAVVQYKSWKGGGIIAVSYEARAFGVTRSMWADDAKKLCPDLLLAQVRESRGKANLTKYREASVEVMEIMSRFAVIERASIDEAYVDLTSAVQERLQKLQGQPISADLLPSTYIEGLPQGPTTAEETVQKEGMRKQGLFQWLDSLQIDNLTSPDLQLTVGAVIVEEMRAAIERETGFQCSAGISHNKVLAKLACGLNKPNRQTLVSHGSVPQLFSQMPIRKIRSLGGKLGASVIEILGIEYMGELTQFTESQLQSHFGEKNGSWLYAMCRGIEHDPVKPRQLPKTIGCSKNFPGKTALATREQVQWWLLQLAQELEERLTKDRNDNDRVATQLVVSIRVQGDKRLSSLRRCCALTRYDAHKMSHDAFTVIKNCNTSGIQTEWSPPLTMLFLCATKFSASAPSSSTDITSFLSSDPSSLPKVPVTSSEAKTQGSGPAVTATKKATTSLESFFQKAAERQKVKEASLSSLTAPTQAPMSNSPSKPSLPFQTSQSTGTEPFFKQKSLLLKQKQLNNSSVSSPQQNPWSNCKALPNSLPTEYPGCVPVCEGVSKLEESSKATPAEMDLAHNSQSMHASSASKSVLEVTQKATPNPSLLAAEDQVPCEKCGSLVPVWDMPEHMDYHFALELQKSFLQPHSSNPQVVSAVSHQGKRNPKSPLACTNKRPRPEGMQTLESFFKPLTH
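Fluorescent replication assay: 50 nM final substrate added after a 15 min room-temperature compound preincubation with 10 nM enzyme. Signal taken at 0 min and again at 10 min.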
GCN5L2 inh: GCN5L2 (KAT2A) acetyltransferase inhibition; Q92830; GCN5L2 HAT assay, ThioGlo1 CoA-SH fluorescence; Potency, µM (titrated, usually from 58.9 µM), actives largely listed as inhibitors; 0.21% of 390,000 active; AID 504327
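Titration-based screen in which CoA formation is detected via maleimide probe ThioGlo1 (50uM) turning fluorescent on thiol reaction; substrates H3(1-25) 75uM and acetyl-CoA 70uM, GCN5L2 20nM, 20 min incubation at room temperature.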
PGK validate: blocks T. brucei phosphoglycerate kinase; shares compounds with Pol kappa inh; TbPGK coupled GAPDH assay, Kinase-Glo luminescence; Potency, µM (titrated, usually from 57.5 µM), most hits filed as inhibitors; 79% of 500 active; AID 686980; note: nearly all actives have a fitted effect of over 65% in size
Pol iota confirm: Confirm cherry-picked inhibitors of human polymerase iota; shares compounds with Pol kappa inh; AID 720496; 77% of 1,500 active; Pol iota primer extension, TAMRA/BHQ fluorescence; Potency, µM, most hits filed as inhibitors
Each line names hits and unclear results; the compound was inactive in the other large screens (follow-up assays come after a bar, where shown). A selection: hits, their analogues and other compounds. The true share with any hit is near 2.4%. Calls come from the whole dose curve; as a rule, active = well fitted curve in the direction sought with a large enough effect; inconclusive = small, poorly fitted or top-dose-only effect, or another doubt; inactive = no such curve, though single readings can be large; an effect the other way counts as inactive or inconclusive.

CC(C)N1[N]C(=C2C=c3cc(O)ccc3=N2)c2c(N)ncnc21	none (no result: Pol beta inh, Pol kappa inh, POLI inh, Pol eta inh, GCN5L2 inh)
CN(Cc1ccccc1)c1ccc(C=O)cc1	none (no result: Pol beta inh, GLS inh, Pol eta inh, GCN5L2 inh)
COc1ccc(-c2nn(C)c3sc(C(=O)NCCN(C)C)cc23)cc1OC	Pol beta inh 32µM, Pol kappa inh inconclusive, POLI inh 18µM, Pol eta inh inconclusive, GCN5L2 inh inconclusive | Pol iota confirm inconclusive
O=C1NC(=Nc2ccc(Cl)cc2)/C(=C/c2ccco2)S1	Pol beta inh 8.9µM, Pol kappa inh inconclusive, POLI inh 28µM, Pol eta inh 56µM | Pol iota confirm inconclusive
COc1ccc(NC(=O)Cn2ccn(-c3ccc(C)c(C)c3)c(=O)c2=O)cc1Cl	none
Oc1ccc(/C=N/Nc2nccnc2Cl)cc1	none | PGK validate 9.2µM
COc1ccc(-c2noc(-c3ccc(NCc4cccnc4)c([N+](=O)[O-])c3)n2)cc1OC	Pol beta inh inconclusive
O=C(Nc1ccccn1)c1cc2ccccc2o1	none | PGK validate 16µM
COC(=O)c1c(-c2cccs2)csc1NC(=O)c1ccc(OC)c(OC)c1	GCN5L2 inh inconclusive
CC1CCC(NC(=O)C2CCN(S(=O)(=O)c3ccc4nc5c(c(C(=O)O)c4c3)CC(C)CC5)CC2)CC1 (stereo not given)	none
CC(=O)Nc1ccc(NC(=O)CSc2nnc(-c3cc(C)[nH]n3)n2N)cc1	none
CCCCNc1c2c3c(cccc3n(C)c1=O)C(=O)c1ccccc1-2	POLI inh inconclusive
O=C(Cn1cnnn1)N[C@@H]1C(=O)N2C(C(=O)O)=C(CSc3nncs3)CS[C@H]12	none (no result: Pol beta inh, Pol kappa inh, POLI inh, Pol eta inh, GCN5L2 inh)
CC(NC(=O)c1cnn2c1NC(=C1CC1)C=C2C(F)F)c1ccncc1 (stereo not given)	none (no result: Pol beta inh, GLS inh, Pol eta inh, GCN5L2 inh)
Cn1c2ccccc2n2c(=O)c(Cl)c(-c3ccccc3)c(C#N)c12	none
COc1ccc(-c2c(C)c3ccc(O)cc3oc2=O)cc1OC	none
COc1ccc([C@]23Cc4ccccc4C(O2)C2=C(O3)C(=O)c3ccccc3C2=O)cc1	Pol beta inh inconclusive (no result: Pol kappa inh, GLS inh, POLI inh, Pol eta inh)
CCN(CC)CCC(=O)Nc1cccc2c1C(=O)c1ccccc1C2=O	Pol beta inh 20µM, POLI inh 16µM | Pol iota confirm inconclusive
Cc1ccccc1C(=O)O/N=C(\N)c1ccccc1	none | PGK validate 15µM
c1ccc(C2=NNC(=NC3CC3)SC2)cc1	POLI inh inconclusive | PGK validate 16µM
COc1ccccc1C(=O)NCCC(=O)Nc1nc2ccccc2[nH]1	none (no result: Pol beta inh)
CCC[C@@H]1CC2=CC(=O)CC[C@]2(C)[C@H]2CC[C@@]3(C)[C@@H](CC[C@@]34CCC(=O)O4)[C@H]12	none (no result: Pol beta inh, GLS inh, POLI inh, Pol eta inh)
